LGR2 antag: inhibitors of bursicon-induced Drosophila LGR2 receptor cAMP signaling | HEK293 LGR2, CRE-luciferase, bursicon-stimulated, 4 h | inhibition, % at 9.99 µM | 380,000 compounds, 0.35% hits;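 active = drop in luminescence signal, shown as inhibition above about 50% in the replicate tests, limit read from the data, passing the limit was not always enough; inconclusive = probably only some replicates passing the limit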;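 also: agonist challenge used bursicon conditioned medium at about half maximal strength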
TRPM1 prom inh: reduces MITF-dependent TRPM1 promoter luciferase signal. SK-MEL-5 TRPM1 promoter luciferase, 24 h. inhibition, % at 12.5 µM. 330,000 compounds, 0.83% hits. AID 488899;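 active = mean inhibition across replicates of 60% or more, whatever share of single replicates reaches that level; inconclusive = some that reach 60%, reason not given; inactive = mean inhibition across replicates below 60%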
TROY signal inh: inhibitors of TROY-dependent NF-kB signaling; Q293 LMP1-TROYcd NF-kB luciferase reporter, 4 h; inhibition, % at 10 µM; 360,000 compounds, 0.98% hits; AID 1347056;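 active = compounds whose plate-normalised and pattern-corrected inhibition of the luciferase reporter signal at the single screening dose is 50% or more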
EBV LMP1 NFkB: reduces LMP1-driven NF-kappaB luciferase signal | LMP1-induced NF-kappaB luciferase reporter cells, luminescence | inhibition, % at 12.5 µM | 350,000 compounds, 0.69% hits; in the data active = inhibition above about 41%; inconclusive = no clear call, values can overlap the other calls;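 also: 0% = neutral control wells and 100% = reference inhibitor control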
TWEAK Fn14 block: TWEAK-Fn14 signaling inhibition; TWEAK-stimulated Fn14 reporter cells, luciferase luminescence, 8 h; inhibition, % at 10 µM; 360,000 compounds, 2% hits; AID 1159606; in the data active = inhibition above about 50%
MITF act: increases MITF-driven TRPM1 promoter luciferase signal | SK-MEL-5 TRPM1-promoter luciferase, 24 h; % of positive control, neutral wells = 0 | activation, % at 12.5 µM | 300,000 compounds, 0.75% hits;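 active = mean activation of at least 80% with every replicate also reaching 80%; inconclusive = mean reaches 80% but some replicate falls short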;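 also: 0% = neutral control wells and 100% = parthenolide positive control wells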
Active calls of the source: *; ? = inconclusive; . = no result shown; ! = repeats disagree. Sampled rows, rich in hits. Any-hit rate of the full collection: about 3%.

SMILES	LGR2 antag	TRPM1 prom inh	TROY signal inh	EBV LMP1 NFkB	TWEAK Fn14 block	MITF act
Cn1nc([N+](=O)[O-])nc1S(C)(=O)=O	36	72*	18	-8	54*	-72
COc1ccc(C2Nc3ccccc3C(=O)N2c2ccc(C)cc2)cc1COc1ccccn1 (stereo unspecified)	-25	-25	-38	-15	5	31
Cc1cc(C)c2sc(N(CCCN(C)C)C(=O)c3ccc(S(=O)(=O)N(C)C4CCCCC4)cc3)nc2c1	13	90*	-24	-6	-39	-90
CC(=O)c1ccc(N2CCN(C(=O)COc3ccc(F)cc3)CC2)c(F)c1	.	5	21	15	-8	-4
COc1ccc(CCNC(=O)CCC2COc3ccccc3O2)cc1OC (stereo unspecified)	.	6	12	1	-8	-6
CCN(Cc1ccccc1)S(=O)(=O)c1ccc(C(=O)N(CCCN(C)C)c2nc3cc4c(cc3s2)OCCO4)cc1	-3	45	16	-34	6	-44
C=CC[n+]1c(/C=C2\C=Cc3cc(C)ccc3N2CC)ccc2ccccc21	26	78*	40	45*	57*	-78
COc1ccc(-c2ccc3oc(-c4ccsc4)cc(=O)c3c2)cn1	-24	-137	63*	-33	-25	138*
Cc1cc(-c2nc3ccccc3s2)ccc1N	54*	18	32	2	83*	.
Cc1cc(C(=O)Nc2ccccc2)oc1C	.	-118	-18	-17	19	113*
C[C@@H]1CN([C@H](C)CO)C(=O)c2cc(-c3ccccc3)cnc2O[C@@H]1CN(C)Cc1ccccn1	-6	.	.	.	.	.
Cc1ccccc1Cn1c(=N)n(CC(=O)c2ccc([N+](=O)[O-])cc2)c2ccccc21	.	66*	9	-26	10	-67
CCN(CC(=O)Nc1ccc2c(c1)OCCO2)C(=O)c1ccc(C(F)(F)F)cc1	-35	-99	-35	-28	-4	107*
CCS(=O)(=O)N(C)C[C@@H]1N[C@H](CO)[C@@H]1c1ccc(C#CC2CCCC2)cc1	3	.	.	.	.	.
CCN1CCN(C(=S)Nc2ccc3nc(N4CCN(CC)CC4)cc(C)c3c2)CC1	15	6	13	3	-15	-7
Cc1ccc(/C=C/C(=O)c2ccccc(=O)c2O)c(C)c1	2	0	73*	14	87*	-1
CN(C)CC(CCC(CN(C)C)C(=O)c1ccccc1)C(=O)c1ccccc1 (stereo unspecified)	.	97*	56*	84*	98*	-97
C[n+]1cc2c3c(ccc2c2ccc4cc5c(cc4c21)OCO5)OCO3	101*	.	.	.	.	.
CCOC(=O)[C@]12CCC=C1N(Cc1ccco1)C(=O)[C@H](CC(=O)NCc1ccc(OC)c(OC)c1)C2	5	.	-3	.	-5	.
O=C1CN(Cc2ccccc2)C[C@@H]2[C@H](c3ccc(Br)cc3)[C@@H](CO)N12	4	.	.	.	.	.
COc1cc(C2CC(=O)Oc3cc(O)ccc32)cc(OC)c1OC (stereo unspecified)	-12	3	-18	7	-21	2
CNC(=O)C[C@H]1CC[C@H]2[C@@H](COc3ccc(NC(=O)Nc4ccccc4OC)cc3C(=O)N2C)O1	15	.	.	.	.	.
CNC[C@H]1Oc2ccc(NC(=O)Nc3ccc(OC)cc3)cc2CC(=O)N([C@H](C)CO)C[C@H]1C	3	.	.	.	.	.
CC(C)C[C@@H](CO)N(Cc1ccccc1)S(=O)(=O)N(Cc1ccccc1)[C@H](CO)CC(C)C	30	-2	52*	3	24	3
Cc1cc(Br)ccc1NC(=O)CN(C)C(=O)c1cc(S(=O)(=O)N(C)C)ccc1N1CCCC1	1	8	-5	0	88*	-7
SMILES	LGR2 antag	TRPM1 prom inh	TROY signal inh	EBV LMP1 NFkB	TWEAK Fn14 block	MITF act
O=C(CCN1CCCCC1)N[C@@H]1CC[C@@H](CCNS(=O)(=O)c2ccc(Cl)cc2)O[C@H]1CO	10	.	.	.	.	.
O=c1[nH]c(-c2ccccn2)cc2ccccc12	-71	-18	36	-22	79*	25
Cc1ccc(C#N)c(SCc2cc3c(cc2Cl)OCO3)n1	.	-14	-8	-7	-5	19
COc1ccc(S(=O)(=O)N(C)C[C@@H]2OCCCC[C@@H](C)Oc3ccc(NC(=O)C4CCCCC4)cc3C(=O)N([C@@H](C)CO)C[C@H]2C)cc1	4	.	.	.	.	.
COc1ccc2nc3cc(Cl)ccc3c(Nc3ccc(O)c(CN4CCN(C)CC4)c3)c2c1	-55	106*	-85	4	-112	.
CCOC(=O)c1c(NC(=S)Nc2ccc(Cl)cc2)sc(C)c1C	3	2	-16	-13	4	-1
CC(C)c1cn(CC[C@@H]2CC[C@H](NS(=O)(=O)c3ccccc3)[C@@H](CO)O2)nn1	10	.	.	.	.	.
O=C(C1CCC(Cn2c(=S)[nH]c3ccccc3c2=O)CC1)N1CCN(c2ccccn2)CC1 (stereo unspecified)	23	9	-7	18	56*	-8
CCN1CCN(c2cc(N3CCN(C(=O)c4ccco4)CC3)c3c4c(onc24)-c2ccccc2C3=O)CC1	.	89*	19	-7	3	-88
CCC(=O)N1CC(=O)N2[C@H](CO)[C@H](c3ccc(-c4ccncc4)cc3)[C@@H]2C1	3	.	.	.	.	.
CC(C)OC(=O)c1cccc(NC(=O)c2ccccc2)c1	.	-78	-59	-18	-4	83*
N=c1oc2ccccc2cc1C(=O)Nc1cccc(F)c1	-65	3	-11	-25	50	6
COc1cccc(S(=O)(=O)Nc2ccc3c(c2)C(=O)N(C)[C@H]2CC[C@@H](CC(=O)O)O[C@H]2CO3)c1	-5	.	.	.	.	.
COc1ccc2nc(SCC(=O)c3ccco3)[nH]c2c1	-37	-95	-28	-13	17	95*
CCCCC(=O)Nc1cccc(-c2csc(-c3ccccc3)n2)c1	13	-35	-5	-10	6	33
Cc1ccc(-c2csc(NC(=O)c3ccc(Br)cc3)c2C(=O)O)cc1	-25	-96	25	-13	47	106*
CCCN(CCC)CCNC(=O)CN1C(=O)COc2ccc(S(=O)(=O)N3CCOCC3)cc21	-23	-15	4	-7	16	10
C[n+]1c(/C=C/c2ccc3c(c2)OCO3)ccc2ccccc21	-24	-3	81*	28	82*	4
COc1ccc(OC)c(NC(=O)C2(C)CCN2C(=O)Cc2ccc(Cl)cc2Cl)c1 (stereo unspecified)	-8	.	13	.	65*	.
O=S(=O)(c1ccc(F)cc1)c1snnc1-c1ccccc1	58*	66*	27	-4	64*	-64
COc1cccc(S(=O)(=O)N[C@@H]2CC[C@H](CC(=O)NCc3ccccc3)O[C@@H]2CO)c1	-4	.	.	.	.	.
OC(C1=CC(=Cc2ccncc2)c2ccccc21)c1ccncc1 (stereo unspecified)	12	13	29	17	55*	-16

Screening data: PubChem BioAssay, several laboratories
